# ± gives the standard deviation of the averaged measurements.
# Tests used:
# Assay in all cases: promoter activity interaction Z-score (Lux/OD deviation from empty-vector control); higher = stronger promoter induction by the compound
# [1] = system: E. coli BW25113 acrABp lux reporter
# How it was run: (§1)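 E. coli BW25113 (wild type or marA, soxS or rob deletion) carrying low-copy luxCDABE promoter reporters grew in 40 µl LB Lennox in 384-well plates at 37°C. Each compound was tested at four 1:2 dilutions in biological duplicates. OD600 and luminescence were read every 30 min for 12 h. Areas were taken over 0–8 h (wild type) or 1–9 h (mutants), and wells below 10% of median growth area were removed. The score is the Z-transformed residual of growth-normalised luminescence fitted against the empty-vector control.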
# [2] = system: E. coli BW25113 micFp lux reporter
# How it was run: as §1
# [3] = system: E. coli BW25113 ompFp lux reporter
# How it was run: as §1
# [4] = system: E. coli BW25113 robp lux reporter
# How it was run: as §1
# [5] = system: E. coli BW25113 soxSp lux reporter
# How it was run: as §1
# [6] = system: E. coli BW25113 tolCp lux reporter
# How it was run: as §1
# [7] = 21 µg/ml, genetic background: wild type
# [8] = 21 µg/ml, genetic background: ΔmarA
# [9] = 21 µg/ml, genetic background: Δrob
# [10] = 21 µg/ml, genetic background: ΔsoxS
# [11] = 42 µg/ml, genetic background: wild type
# [12] = 42 µg/ml, genetic background: ΔmarA
# [13] = 42 µg/ml, genetic background: Δrob
# [14] = 42 µg/ml, genetic background: ΔsoxS
# [15] = 84.1 µg/ml, genetic background: wild type
# [16] = 84.1 µg/ml, genetic background: ΔmarA
# [17] = 84.1 µg/ml, genetic background: Δrob
# [18] = 84.1 µg/ml, genetic background: ΔsoxS
# [19] = 168.2 µg/ml, genetic background: wild type
# [20] = 168.2 µg/ml, genetic background: ΔmarA
# [21] = 168.2 µg/ml, genetic background: Δrob
# [22] = 168.2 µg/ml, genetic background: ΔsoxS
compound,measurement,setting,value
COc1ccc2cc3[n+](cc2c1OC)CCc1cc2c(cc1-3)OCO2 [Berberine],promoter activity interaction Z-score,[1]; [7],0.0236 ± 0.072
same,promoter activity interaction Z-score,[1]; [8],-0.475 ± 0.1
same,promoter activity interaction Z-score,[1]; [9],-0.306 ± 0.009
same,promoter activity interaction Z-score,[1]; [10],0.123 ± 0.39
same,promoter activity interaction Z-score,[1]; [11],-0.0191 ± 0.052
same,promoter activity interaction Z-score,[1]; [12],-0.27 ± 0.38
same,promoter activity interaction Z-score,[1]; [13],-0.196 ± 0.1
same,promoter activity interaction Z-score,[1]; [14],0.128 ± 0.55
same,promoter activity interaction Z-score,[1]; [15],-0.175 ± 0.13
same,promoter activity interaction Z-score,[1]; [16],-0.268 ± 0.47
same,promoter activity interaction Z-score,[1]; [17],-0.263 ± 0.31
same,promoter activity interaction Z-score,[1]; [18],0.253 ± 1.1
same,promoter activity interaction Z-score,[1]; [19],-0.0717 ± 0.13
same,promoter activity interaction Z-score,[1]; [20],-1.16 ± 0.13
same,promoter activity interaction Z-score,[1]; [21],-0.157 ± 0.19
same,promoter activity interaction Z-score,[1]; [22],0.745 ± 1.3
same,promoter activity interaction Z-score,[2]; [7],-0.242 ± 0.064
same,promoter activity interaction Z-score,[2]; [8],0.146 ± 0.14
same,promoter activity interaction Z-score,[2]; [9],-0.0671 ± 0.15
same,promoter activity interaction Z-score,[2]; [10],-0.125 ± 0.15
same,promoter activity interaction Z-score,[2]; [11],0.0805 ± 0.15
same,promoter activity interaction Z-score,[2]; [12],0.226 ± 0.014
same,promoter activity interaction Z-score,[2]; [13],0.0807 ± 0.046
same,promoter activity interaction Z-score,[2]; [14],0.68 ± 0.077
same,promoter activity interaction Z-score,[2]; [15],0.36 ± 0.12
same,promoter activity interaction Z-score,[2]; [16],0.426 ± 0.11
same,promoter activity interaction Z-score,[2]; [17],0.14 ± 0.12
same,promoter activity interaction Z-score,[2]; [18],0.7 ± 0.18
same,promoter activity interaction Z-score,[2]; [19],0.445 ± 0.051
same,promoter activity interaction Z-score,[2]; [20],0.425 ± 0.057
same,promoter activity interaction Z-score,[2]; [21],0.095 ± 0.17
same,promoter activity interaction Z-score,[2]; [22],2.075 ± 0.006
same,promoter activity interaction Z-score,[3]; [7],-0.331 ± 0.05
same,promoter activity interaction Z-score,[3]; [8],-0.189 ± 0.11
same,promoter activity interaction Z-score,[3]; [9],-0.392 ± 0.37
same,promoter activity interaction Z-score,[3]; [10],-0.128 ± 0.0057
same,promoter activity interaction Z-score,[3]; [11],-0.202 ± 0.02
same,promoter activity interaction Z-score,[3]; [12],-0.182 ± 0.032
same,promoter activity interaction Z-score,[3]; [13],0.159 ± 0.48
same,promoter activity interaction Z-score,[3]; [14],-0.184 ± 0.26
same,promoter activity interaction Z-score,[3]; [15],-0.592 ± 0.13
same,promoter activity interaction Z-score,[3]; [16],0.181 ± 0.27
same,promoter activity interaction Z-score,[3]; [17],-0.302 ± 0.21
same,promoter activity interaction Z-score,[3]; [18],0.222 ± 0.86
same,promoter activity interaction Z-score,[3]; [19],-0.265 ± 0.1
same,promoter activity interaction Z-score,[3]; [20],-0.655 ± 0.28
same,promoter activity interaction Z-score,[3]; [21],-0.0984 ± 0.32
same,promoter activity interaction Z-score,[3]; [22],0.615 ± 1.2
same,promoter activity interaction Z-score,[4]; [7],-0.384 ± 0.27
same,promoter activity interaction Z-score,[4]; [8],-0.668 ± 0.061
same,promoter activity interaction Z-score,[4]; [9],-0.229 ± 0.035
same,promoter activity interaction Z-score,[4]; [10],1.02 ± 0.67
same,promoter activity interaction Z-score,[4]; [11],-0.378 ± 0.14
same,promoter activity interaction Z-score,[4]; [12],-0.587 ± 0.51
same,promoter activity interaction Z-score,[4]; [13],-0.855 ± 0.25
same,promoter activity interaction Z-score,[4]; [14],-0.0756 ± 0.39
same,promoter activity interaction Z-score,[4]; [15],-0.935 ± 0.66
same,promoter activity interaction Z-score,[4]; [16],-0.613 ± 0.14
same,promoter activity interaction Z-score,[4]; [17],-0.951 ± 0.11
same,promoter activity interaction Z-score,[4]; [18],-0.288 ± 0.24
same,promoter activity interaction Z-score,[4]; [19],-0.906 ± 0.21
same,promoter activity interaction Z-score,[4]; [20],-1.18 ± 0.24
same,promoter activity interaction Z-score,[4]; [21],-0.88 ± 0.11
same,promoter activity interaction Z-score,[4]; [22],-0.247 ± 0.37
same,promoter activity interaction Z-score,[5]; [7],0.0121 ± 0.039
same,promoter activity interaction Z-score,[5]; [8],0.176 ± 0.081
same,promoter activity interaction Z-score,[5]; [9],0.152 ± 0.084
same,promoter activity interaction Z-score,[5]; [10],-0.0133 ± 0.085
same,promoter activity interaction Z-score,[5]; [11],0.0147 ± 0.0098
same,promoter activity interaction Z-score,[5]; [12],0.336 ± 0.2
same,promoter activity interaction Z-score,[5]; [13],0.0622 ± 0.0015
same,promoter activity interaction Z-score,[5]; [14],-0.227 ± 0.048
same,promoter activity interaction Z-score,[5]; [15],-0.148 ± 0.0029
same,promoter activity interaction Z-score,[5]; [16],0.232 ± 0.064
same,promoter activity interaction Z-score,[5]; [17],0.0295 ± 0.037
same,promoter activity interaction Z-score,[5]; [18],-0.359 ± 0.27
same,promoter activity interaction Z-score,[5]; [19],-0.174 ± 0.033
same,promoter activity interaction Z-score,[5]; [20],0.0364 ± 0.046
same,promoter activity interaction Z-score,[5]; [21],-0.0651 ± 0.054
same,promoter activity interaction Z-score,[5]; [22],-0.426 ± 0.38
same,promoter activity interaction Z-score,[6]; [7],0.227 ± 1.2
same,promoter activity interaction Z-score,[6]; [8],0.771 ± 0.18
same,promoter activity interaction Z-score,[6]; [9],-0.361 ± 0.45
same,promoter activity interaction Z-score,[6]; [10],0.909 ± 0.084
same,promoter activity interaction Z-score,[6]; [11],0.235 ± 0.016
same,promoter activity interaction Z-score,[6]; [12],1.1 ± 0.24
same,promoter activity interaction Z-score,[6]; [13],0.305 ± 0.6
same,promoter activity interaction Z-score,[6]; [14],0.638 ± 0.84
same,promoter activity interaction Z-score,[6]; [15],0.735 ± 0.75
same,promoter activity interaction Z-score,[6]; [16],0.534 ± 0.58
same,promoter activity interaction Z-score,[6]; [17],0.496 ± 0.28
same,promoter activity interaction Z-score,[6]; [18],-0.159 ± 0.1
same,promoter activity interaction Z-score,[6]; [19],0.2 ± 1.1
same,promoter activity interaction Z-score,[6]; [20],-0.272 ± 1.3
same,promoter activity interaction Z-score,[6]; [21],0.279 ± 0.36
same,promoter activity interaction Z-score,[6]; [22],1.31 ± 0.19

# Source: the supplement of paper PMC12282887
